Screening data as filed in PubChem BioAssay.
JMJD2E inh: blocks human JMJD2E demethylase activity | AID 2147 | JMJD2E catalytic domain, FDH-coupled NADH fluorescence (FDH is formaldehyde dehydrogenase) | 230,000 tested, 1.6% active | Potency, µM (top dose mostly 57.1 µM), without a hit: at the highest dose activity change, negative = inhibition, hits mostly inhibitors; active = well fitted inhibition curve with a large enough effect, not every such curve was filed as active; inconclusive = small, poorly fitted or top-dose-only effect, or another doubt; inactive = no such curve, though single readings can be large or run the other way;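 note: 0% = wells with enzyme and -100% = buffer wells without enzyme; nearly all actives have a fitted effect of over 50% in size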
APE1 inh: inhibitors of human APE1 endonuclease; P27695; recombinant APE1, TAMRA/BHQ-2 abasic DNA cleavage fluorescence; Potency, µM (highest dose often 65.8 µM), for the others: top-dose activity change, negative = inhibition, usual class: inhibitors; 350,000 tested, 0.35% active;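 note: plate controls were vehicle for no effect and reference inhibitor for full effect; nearly all actives have a fitted effect of over 55% in size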
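Enzyme (0.75 nM final) and test compound are incubated 15 min at room temperature before adding 50 nM quenched THF abasic-site duplex. Cleavage dequenches TAMRA, followed at 525/598 nm over three reads one minute apart.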
BLM helicase inh: Bloom syndrome helicase (human) inhibition. P54132. recombinant BLM DNA unwinding, fluorescence dequenching. Potency, µM (doses to about 56.1 µM), for the others: at the top dose activity change, negative = inhibition, usual class: inhibitors. 350,000 tested, 0.2% active. AID 2528;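 note: plate controls were vehicle for no effect and no enzyme for full effect; nearly all actives have a fitted effect of over 35% in size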
PKM2 act: increases activity of human pyruvate kinase M2 | P14618 | purified PKM2, Kinase-Glo ATP luminescence, activation; response scale: 0% is enzyme alone, no compound | Potency, µM (doses to about 57.5 µM), for inactives: at the highest dose activation, hits mostly activators | 260,000 tested, 0.34% active | AID 1631; note: nearly all actives have a fitted effect of over 55% in size
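Kinase-Glo luminescence reports ATP generated from ADP (0.1 mM) and PEP (0.5 mM) by purified hPK-M2 after 1 h at room temperature, pH 7.2 imidazole buffer; intermediate enzyme activity allows detecting inhibitors and activators.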
RECQ1 helicase: blocks DNA unwinding by human RECQ1; P46063; AID 2549; 240,000 tested, 0.54% active; Potency, µM (highest dose often 57.3 µM), for inactives: top-dose activity, negative = inhibition, hits mostly inhibitors; RECQ1 DNA unwinding, red fluorescence kinetic read;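 note: plate controls were vehicle for no effect and no enzyme for full effect; nearly all actives have a fitted effect of over 30% in size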
Target sequence (P46063 whole entry, looked up): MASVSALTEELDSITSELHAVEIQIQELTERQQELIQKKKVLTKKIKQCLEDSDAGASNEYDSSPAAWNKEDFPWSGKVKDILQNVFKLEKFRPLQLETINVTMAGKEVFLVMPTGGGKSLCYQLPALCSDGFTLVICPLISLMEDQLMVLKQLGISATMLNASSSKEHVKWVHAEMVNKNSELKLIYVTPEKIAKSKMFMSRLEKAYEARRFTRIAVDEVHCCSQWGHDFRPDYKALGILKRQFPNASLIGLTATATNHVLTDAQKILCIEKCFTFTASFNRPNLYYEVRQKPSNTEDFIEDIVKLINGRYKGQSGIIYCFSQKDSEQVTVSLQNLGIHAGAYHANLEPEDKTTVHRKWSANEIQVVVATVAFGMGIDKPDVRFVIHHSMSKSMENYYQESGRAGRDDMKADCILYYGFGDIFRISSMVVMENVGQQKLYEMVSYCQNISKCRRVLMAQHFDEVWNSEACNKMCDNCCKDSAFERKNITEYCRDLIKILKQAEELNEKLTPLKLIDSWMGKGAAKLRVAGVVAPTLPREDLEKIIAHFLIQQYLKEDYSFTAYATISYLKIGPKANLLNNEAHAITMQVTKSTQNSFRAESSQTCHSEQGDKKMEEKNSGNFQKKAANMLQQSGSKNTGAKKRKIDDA
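50 nM RECQ1T1 preincubated 15 min with compound in Tris pH 8.0 buffer with MgCl2, DTT, Tween-20 and 2.5 ug/ml poly(dI-dC); started with 200 nM TAMRA/BHQ-2 forked duplex and 2 mM ATP. Unwinding read as fluorescence (525/598 nm), two reads 2 h apart.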
Starred values were filed as active, the others as inactive; i = inactive; ? = inconclusive; . = no result given; [ ] = dose if it differs, or a comment. This is one part of a sample in which hits are shown more often than they occur. Unless noted, calls come from the whole dose curve; as a rule, active = well fitted curve in the direction sought with a large enough effect; inconclusive = small, poorly fitted or top-dose-only effect, or another doubt; inactive = no such curve, though single readings can be large; an effect the other way counts as inactive or inconclusive. Unless noted, % is set by controls: 0 for no effect and ±100 for the full control effect; potency is the fitted concentration of half-maximal effect.

SMILES | JMJD2E inh | APE1 inh | BLM helicase inh | PKM2 act | RECQ1 helicase
CC(/C=N/NC(=O)CSc1nc2ccccc2n1C)=C\c1ccco1 | -21.2% | -8.2% | -6.0% | 5.01µM* | ?
COc1ccc(S(=O)(=O)/N=C2\C=C(Nc3ccc(O)cc3)C(=O)c3ccccc32)cc1 | . | -6.4% | ? | -28.4% | .
COc1ccc(-c2nn(C)c3sc(C(=O)Nc4cc(OC)c(OC)c(OC)c4)cc23)cc1OC | . | . | 20µM* | . | .
C[C@H]1/C=C\CC(=O)OC[C@H](C)C(=O)N2CCC[C@@H]2C(=O)OC1 | . | ? | -1.2%[12.4 µM] | . | 0.1%[11.5 µM]
Cc1cc2c(N=O)c(NO)ccc2[nH]1 | 11.2µM* | -5.0% | -5.1% | -0.1% | i
COc1cc([N+](=O)[O-])cc(/C=N/NC(=O)CSc2ccccn2)c1O | 20µM* | 9.3% | -3.6% | -6.5% | 18.2%
N=C(N)c1ccc(/C=C/c2ccc(C(=N)N)cc2O)cc1 | 28.2µM* | ? | 240.4% | -5.1% | 13.3%
CC(=O)Nc1sc(N/N=C/c2ccc(C)cc2)nc1-c1ccc(C)cc1 | 0.1% | 1.0% | -2.3% | 7.08µM* | 8.2%
COc1ccc2cc3cc(C(=O)NCc4ccc(C)cc4)oc3nc2c1 | . | . | -1.7% | . | .
Cc1ccccc1-n1c(C)cc(/C=N/Nc2ccc([N+](=O)[O-])cn2)c1C | -10.0% | -4.4% | -4.1% | 0.0% | 6.1%
Cc1nc2ccccc2n1CC(O)COCC1CC=CCC1 (stereo not drawn) | 6.6% | 1.1% | -1.3% | 0.1% | 11.6%
COc1ccccc1-n1cnnc1SCC(=O)N1CCN(S(=O)(=O)c2ccccc2)CC1 | -3.2% | -17.2% | 2.5% | 15.8µM* | 1.9%
CCc1ccc(NS(=O)(=O)c2ccc(-c3cc(C)no3)cc2)cc1 | . | . | -11.9% | . | .
Cc1ccc2nc3sc(C(=O)NCc4ccco4)c(N)c3cc2c1 | 0.1% | -2.1% | -4.9% | 13.5% | -8.6%
Fc1ccccc1Cn1nnc2c(NCCc3ccccn3)ncnc21 | 2.2% | ? | 0.9% | 12.6µM* | -5.7%
Cc1cc(C)c2c(=O)n(CC(=O)Nc3cccc(Cl)c3C)sc2n1 | ? | -3.1% | -4.8% | 3.16µM* | 1.6%
CC(=O)Sc1nc(-c2ccccc2)[nH]c1S(=O)(=O)c1ccc(C)cc1 | 10µM* | -1.3% | -1.3% | -9.1% | 5.8%
Cc1cc(C)nc(SCc2ccc(C(=O)N/N=C3\CCCC(=O)C3)cc2)n1 | ? | 19.6% | -7.6% | 4.0% | 22.4µM*
C=CCc1cccc(CNc2nc3ccccc3n2CCN2CCOCC2)c1O | 1.1% | ? | -7.7% | 20.0% | -0.1%
COC(=O)C1=C(C(=O)OC)[C@@H]2N(C)c3ccccc3[C@@]23C[C@@H](CO)N(C(=O)c2ccco2)C3=N1 | 1.9%[11.4 µM] | -4.4%[12.4 µM] | -3.3%[12.4 µM] | -2.9%[11.5 µM] | 2.3%[11.5 µM]
CCC1CC=CC2C1C(=O)N(Cc1ccccc1)C2c1cc(C)ccc1F (stereo not drawn) | . | ? | -6.9% | . | i
CC(=O)c1c(C)[nH]c(C(=O)Nc2ccc(C)c(S(=O)(=O)Nc3ccc(C)cc3C)c2)c1C | -11.4% | 9.1% | -7.3% | 17.8µM* | -3.6%
CC1CCCC(C)N1C(=O)C1CCCCC1 (stereo not drawn) | 7.7% | -4.2% | -1.2% | 4.7% | ?
Cc1ccc(NC(=O)CCCN2C(=O)/C(=C/C=C/c3ccccc3)SC2=S)cc1 | 10.2% | 2.7% | -7.7% | -2.3% | -35.8%
COc1ccc2nc(-c3cccc(F)c3)sc2c1 | . | -1.4% | . | . | .
C=C1C(=O)[C@]23[C@H](O)[C@H]1CC[C@H]2[C@@]12COC3(O)[C@H](O)[C@@H]1C(C)(C)CC[C@@H]2O | . | -10.2% | 0.0% | . | -2.5%
COc1ccc(NC(=O)N2CCc3nc(-c4ccccc4)c4c(c3C2)CO[C@@H](C)C4)cc1 | 8.1%[11.4 µM] | 7.9%[12.4 µM] | 1.6%[12.4 µM] | -8.7%[11.5 µM] | ?
C[C@H]1O[C@@H](O[C@H]2CC[C@@]3(C)C(CC[C@]4(C)C3C=C[C@]35OC[C@@]6(CCC(C)(C)C[C@H]63)[C@@H](O)C[C@]54C)[C@]2(C)CO)[C@H](O)[C@@H](O[C@@H]2O[C@H](CO)[C@@H](O)[C@H](O)[C@H]2O)[C@H]1O (stereo partly drawn) | . | 21.2µM* | . | . | .
